FLuc counter = counter-screen for miR-21 project: firefly luciferase inhibitors or activators. purified FLuc, Km substrates, luminescence inhibition. Potency, µM (top dose mostly 57.5 µM), for the others: at the top dose activity change, negative = inhibition, usual class: inhibitors. 6.9% of 360,000 active;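 note: plate controls were vehicle for no effect and reference inhibitor for full effect; nearly all actives have a fitted effect of over 55% in size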
Target sequence (P08659 whole entry, looked up): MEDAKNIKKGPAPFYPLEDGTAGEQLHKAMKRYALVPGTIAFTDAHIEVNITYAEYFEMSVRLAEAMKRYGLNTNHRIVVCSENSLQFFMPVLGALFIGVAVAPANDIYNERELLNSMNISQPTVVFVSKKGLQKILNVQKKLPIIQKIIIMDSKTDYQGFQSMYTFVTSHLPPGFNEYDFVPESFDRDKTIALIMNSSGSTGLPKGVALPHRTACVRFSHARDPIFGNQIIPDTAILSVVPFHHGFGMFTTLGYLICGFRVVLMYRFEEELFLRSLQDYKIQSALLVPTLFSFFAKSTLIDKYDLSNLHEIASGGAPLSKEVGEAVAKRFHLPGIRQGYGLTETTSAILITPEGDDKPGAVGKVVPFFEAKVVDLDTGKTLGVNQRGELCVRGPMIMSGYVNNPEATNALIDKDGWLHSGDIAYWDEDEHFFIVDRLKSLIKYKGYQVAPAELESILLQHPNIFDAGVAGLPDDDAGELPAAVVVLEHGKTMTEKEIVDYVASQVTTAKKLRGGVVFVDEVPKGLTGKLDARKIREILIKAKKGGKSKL
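Purified P. pyralis luciferase (10nM final) with 10uM D-luciferin and 10uM ATP (Km levels) in 50mM Tris acetate pH 7.5, 10mM Mg acetate, 0.01% Tween-20, 0.05% BSA; qHTS 6-point titration, ~60 µM downward; luminescence read.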
ELG1 genotox = induces genotoxicity in HEK293T cells with luciferase-tagged ELG1. 1.3% of 330,000 active. Potency, µM (series often up to 46 µM), without a hit: top-dose activity change, positive = activation, most hits filed as activators. HEK293T ELG1-luciferase reporter, luminescence, 16 h; note: % of control where 0% means no effect; nearly all actives have a fitted effect of over 60% in size
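Genotoxic stress is detected as increased luminescence from luciferase-tagged ELG1 in HEK293T cells, measured with ONE-Glo after a 16 hr treatment at 37 °C.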
Rab9 prom act = activates the Rab9 promoter; Huh7 Rab9 promoter-luciferase reporter, luminescence, 24 h; Potency, µM (doses to about 9.22 µM), inactives show top-dose activation, negative = inhibition, hits mostly activators; 2.8% of 320,000 active; note: % of control where 0% means no effect; nearly all actives have a fitted effect of over 60% in size
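Luciferase signal after 10 min detection reagent at ambient indicates Rab9 promoter upregulation; stably transfected Huh7 cells were treated 24 h with compound in DMSO at 37 °C, 5% CO2.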
KinaseGlo FLuc = blocks Kinase-Glo luciferase, a counter-screen artifact | Q27757 | Kinase-Glo luciferase, ATP luminescence, 8 min | Potency, µM (doses to about 38.3 µM), for the others: top-dose activity change, negative = inhibition, most hits filed as inhibitors | 0.28% of 200,000 active | AID 1379; note: % is set by controls: 0 for no effect and ±100 for the full control effect; nearly all actives have a fitted effect of over 60% in size
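Substrate mix (final 50 mM imidazole pH 7.2, 50 mM KCl, 7 mM MgCl2, 10 uM ATP, 0.01% Tween 20, 0.05% BSA) plus pin-tool compound, then Kinase-Glo detection mix; 8 min ambient, luminescence read.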
SMN2 splice up = SMN2 splice variant enhancement; HEK293 SMN2-luciferase splicing reporter, luminescence, 30-36 h; Potency, µM (series often up to 46.1 µM), for the others: at the top dose activity change, positive = activation, most hits filed as activators; 2.8% of 210,000 active; note: % of control where 0% means no effect; nearly all actives have a fitted effect of over 55% in size
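HEK293 cells carry an SMN2 minigene-luciferase reporter in which exon 7 inclusion puts luciferase in frame. Cells were seeded at 2000 cells/well, attached for 10-12 hours, then exposed to compounds for 30-36 hours at 37C before ONE-Glo luminescence.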
NPC1 promoter act = activates the NPC1 promoter. Huh7 NPC1 promoter luciferase reporter, 24 h. Potency, µM (titrated, usually from 9.22 µM), for inactives: at the highest dose activation, most hits filed as activators. 2.4% of 320,000 active. AID 485313; note: % of control where 0% means no effect; nearly all actives have a fitted effect of over 60% in size
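In 1536-well qHTS, Huh7 cells harboring an NPC1 promoter–luciferase construct received compound for 24 h; activation was quantified by luminescence following luciferase reagent addition.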
Active calls of the source: *; ? = inconclusive; · = not tested or not shown; [ ] = remark or other dose. Shown are actives, neighbours in structure and some others; about 7.3% of the full set was active somewhere. Calls come from the whole dose curve; as a rule, active = well fitted curve in the direction sought with a large enough effect; inconclusive = small, poorly fitted or top-dose-only effect, or another doubt; inactive = no such curve, though single readings can be large; an effect the other way counts as inactive or inconclusive. Potency is the fitted concentration of half-maximal effect.

SMILES	FLuc counter	ELG1 genotox	Rab9 prom act	KinaseGlo FLuc	SMN2 splice up	NPC1 promoter act
COC(=O)c1sccc1NC(=O)/C=C/c1ccc(Cl)cc1Cl	?	?	?	-29%	11µM*	?
Cc1cc(C2=NNC(=NC3CC3)SC2)c(C)n1-c1ccccc1	0.076µM*	-10%	-40%	?	-101%	-32%
Cc1cccc(CNC(=O)c2cnc3sc(N4CCCCCC4)nn3c2=O)c1	-4%	·	·	·	·	·
CCn1c(C)cc(/C=C2/SC(=O)N(C(C)C(=O)OC)C2=O)c1C (stereo unspecified)	6µM*	?	4µM*	·	·	3.2µM*
CCc1cc(C(=O)Nc2ccccc2)cs1	-17%[2.3 µM]	?	2.2µM*	-7%	35%	-9%
CCOc1ccccc1NC1(c2ccccc2)C(=O)c2ccccc2C1=O	-9%	·	·	·	·	·
COc1ccc(-c2csc(N3C(=O)C4C5c6ccccc6C(c6ccccc65)[C@@H]4C3=O)n2)cc1 (stereo partly specified)	2%	0%	0%	1%	-25%	0%
CCOc1ccc(NC(=O)c2cccnc2C(=O)O)cc1	?	8%	4%	-6%	8%	9%
COc1ccc(NC(=O)c2oc3ccccc3c2NC(=O)c2cc3ccccc3o2)cc1	?	·	·	·	-5%	·
Cc1ccc(CCNC(=O)c2ccc3c(c2)N(Cc2ccccc2F)C(=O)c2ccccc2S3=O)cc1 (stereo unspecified)	-2%	·	·	·	7%	·
COc1ccc2nc(/C=N/NC(=O)CCCCCNC(=O)OC(C)(C)C)ccc2c1	11µM*	4%	4µM*	·	·	3.2µM*
O=C(CCCC(=O)OCC(=O)c1ccc(Cl)cc1)NC1CCCCC1	12µM*	3%	4%	·	·	3%
N#Cc1ccc2c(c1)C[C@]1(CCCCN3C(=O)c4ccccc4C3=O)Oc3c(c(=O)oc4ccc(F)cc34)C2O1	1%[11.5 µM]	·	-5%[1.84 µM]	·	·	3%[1.84 µM]
Nc1nnc(-c2ccc(F)cc2)s1	?	4%	5%	-2%	6%	-2%
Cc1ccc(N=c2ssnc2Cl)cc1	21µM*	-7%	7%	-1%	-11%	1%
CC1CCN(C(=O)Nc2cccc(NC(=O)N3CCC(C)CC3)c2)CC1	15µM*	2%	0%	-4%	5%	10%
O=C(CSc1ncccc1C(=O)O)Nc1ccc2c(c1)OCCO2	11µM*	0%	0%	·	·	7%
COc1ccc(C(=O)/C=C2/Sc3cc4c(cc3N2C)OCO4)cc1	?	?	?	·	·	17%
CC(C)(C)c1ccc(-c2nnc(SCC(=O)O)n2N)cc1	11µM*	6%	8%	-4%	4%	17%
Cn1cnnc1SCC(=O)Nc1ccc(N2CCCCC2)cc1	13µM*	8%	15%	·	·	17%
CSCc1ccc(C(=O)N2CCCC(Nc3ccc4c(c3)OCCO4)C2)o1 (stereo unspecified)	?	0%	0%	·	·	2%
O=C(CCN1C(=O)S/C(=C\c2ccc(Cl)cc2)C1=O)Nc1ccc(C(=O)O)cc1	15µM*	13%	30%	·	·	-5%
COc1cc2oc(=O)cc(-c3ccc(-c4sccc4C=O)cc3)c2c(OC)c1OC	·	·	·	0%[39.9 µM]	·	·
Cc1cc(Oc2ccc(=O)[nH]n2)nc(Cl)n1	15µM*	?	3.2µM*	·	·	1µM*
O=[N+]([O-])c1ccc(-c2ncc(-c3ccc(Br)cc3)o2)cc1	?	13%	?	·	·	?
SMILES	FLuc counter	ELG1 genotox	Rab9 prom act	KinaseGlo FLuc	SMN2 splice up	NPC1 promoter act
Clc1ccccc1C(Nc1cnccn1)Nc1cnccn1	·	·	·	1%[7.66 µM]	-7%[9.22 µM]	·
Nc1ccc2nn(-c3cccc4ccccc34)nc2c1	19µM*	7%	12%	0%	-3%	8%
c1ccc(-c2onc3cc4c(cc23)OCCO4)cc1	-10%[2.3 µM]	?	3.2µM*	-10%	35µM*	?
COCCN(C(=O)Cc1cccs1)C(C(=O)NC1CCCC1)c1cc(OC)c(OC)c(OC)c1 (stereo unspecified)	4.8µM*	?	?	-1%	·	?
COc1cccc(CNS(=O)(=O)c2ccc3c(c2)C(C(C)C)C(=O)N3)c1 (stereo unspecified)	-7%	·	·	·	·	·
Cc1ccc(/C(N)=N/OC(=O)Cc2ccccc2)cc1	19µM*	?	1%	-3%	20%	18%
O=C(Nc1cc(C(F)(F)F)ccc1Cl)c1cc(S(=O)(=O)NCc2ccccc2)ccc1F	-6%	·	·	·	·	·
O=C1CC(=Nc2ccccc2)NN1c1ccccc1	17µM*	-6%	1%	2%	-2%	-1%
CC(C)Oc1ccccc1C1CC(=O)Nc2cc3c(cc21)OCCO3 (stereo unspecified)	0%	-3%	-20%	0%	-48%	-15%
COc1cccc2cc(/C(=N/O)c3ccc(Br)cc3)oc12	1%	-1%	0%	2%	-27%	1%
O=C(Nc1cccc(Cl)c1)Nc1ccc2nccnc2c1	19µM*	-2%	2.2µM*	·	·	2.8µM*
O=C1Nc2ccccc2SC1c1ccccc1 (stereo unspecified)	-1%	0%	-2%	·	·	1%
CCN(C(=O)c1cc2c(Cl)nc3ccc(C)cc3c2s1)c1cc(OC)ccc1OC	1%	·	·	·	-22%	·
Cc1ccc2c(COC(=O)C34CC5CC(CC(C5)C3)C4)cc(=O)oc2c1	?	?	4µM*	-3%	21%	?
O=C(O)c1ccc(CSc2nnc(-c3ccccc3Br)o2)cc1	24µM*	6%	-1%	·	·	2%
c1ccc(-n2nnc(-c3cccnc3)n2)cc1	13µM*	?	2.8µM*	·	·	4µM*
CCN(CC)S(=O)(=O)c1ccc2c(c1)N(CC(=O)N1CCN(c3cccc(C)c3C)CC1)C(=O)CO2	2%	·	·	·	·	·
O=S(=O)(Cc1ccc(Cl)cc1)N1CCN(Cc2ccccc2)CC1	4%	1%	2%	4%	0%	-9%
CCCCOc1ccc(-c2nc(=S)[nH][nH]2)cc1	?	30%	?	15%	10µM*	26%
CC(=O)c1cccc(NC(=S)NC(=O)c2ccc(C)cc2Cl)c1	15µM*	12%	?	-2%	?	24%
Cc1ccc(S(=O)(=O)N2CCc3cc(C(=O)Nc4c(C)cccc4C(C)C)ccc32)cc1	-2%	·	·	·	-12%	·

From PubChem BioAssay
